Compounds with a hit are over-represented: about 3.2% of the library has one in this group of screens.
PMP22 txn prim: PMP22 gene transcription modulation; S16 Pmp22-F2sN Schwann cells, FLuc/NLuc coincidence luminescence, 24 h; Potency, µM (series often up to 57.5 µM), hits mostly inhibitors; 43,000 compounds, 2% hits; active = clear falling dose curves in both reporters; inconclusive = both reporters move, but less clearly or upward; inactive = either reporter flat; the % is the NLuc reporter signal
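Luminescent read-out of sequential FLuc and NLuc signals from a reporter embedded in the Pmp22 3' UTR of S16 Schwann cells, taken after 24 h compound exposure at 37C; compounds reducing both signals score as inhibitors of expression.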
S16 F2sN tox: S16 Schwann cell cytotoxicity; S16 Pmp22-F2sN Schwann cells viability, CellTiter-Glo, 24 h; Potency, µM (doses to about 57.5 µM), usual class: cytotoxic; 43,000 compounds, 0.48% hits; also: nearly all actives have a fitted effect of over 65% in size
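Viability was measured by CellTiter-Glo luminescence (15 min, room temperature). This followed 24 h at 37 °C of compound exposure (23 nL pin transfer) in S16 Pmp22-F2sN Schwann cells, 500-1,000 per well.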
p53null 39C kill: kills p53 null cells at the nonpermissive temperature | H1299 p53-null (neo) cells, 39C, ATPlite viability, 24 h | 55,000 compounds, 0.97% hits | Potency, µM (titrated, usually from 46.1 µM), most hits filed as cytotoxic; also: nearly all actives have a fitted effect of over 50% in size
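Cells seeded at 600/well, 37C overnight. Compound added (up to 46 uM), plates shifted to 39C for 24 hr. ATPlite added, luminescence read after 20 min at room temperature.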
p53null 32C tox: p53 null cell cytotoxicity, permissive temperature. H1299-neo p53 null cells, ATP luminescence, 24 h, 32C. Potency, µM (highest dose often 46.1 µM), actives largely listed as cytotoxic. 55,000 compounds, 0.62% hits. AID 903; also: nearly all actives have a fitted effect of over 55% in size
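Cytotoxicity: H1299-neo (no p53), 32C, 24 h treatment. Concentrations up to 46 uM. Readout cellular ATP, luminescence. Normalization to DMSO basal and tamoxifen 100 uM maximal kill.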
mTORC1 inh: reduces mTORC1 signaling in Tsc2 and p53 null MEF cells; 44,000 compounds, 0.78% hits; Tsc2-/- p53-/- MEF, phospho-rpS6 immunofluorescence/PI, 24 h; AID 493208; Potency, µM (titrated, usually from 38.3 µM), hits mostly inhibitors; also: nearly all actives have a fitted effect of over 50% in size
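Plate MEFs (Tsc2-/-, p53-/-, empty vector) in DMEM/10% FBS; after 24 h add compound, incubate 24 h at 37 degree Celsius; fix in PFA/TX-100, block, stain phospho-rpS6 and 10 uM PI; scan at 488 nm; report % positive cells.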
A number is an active result; n = inactive; u = inconclusive; x = not tested or not shown. Unless noted, calls follow the shape of the dose curve; as a rule, active = well fitted curve in the direction sought with a large enough effect; inconclusive = small, poorly fitted or top-dose-only effect, or another doubt; inactive = no such curve, though single readings can be large; an effect the other way counts as inactive or inconclusive.

SMILES	PMP22 txn prim	S16 F2sN tox	p53null 39C kill	p53null 32C tox	mTORC1 inh
COCCCNC(=O)c1c(NC(=O)c2nc(S(C)(=O)=O)ncc2Cl)sc2c1CCCC2	2µM	3.5µM	n	n	n
Nc1c(C(=O)c2ccccc2)sc(Nc2ccc(Cl)c(Cl)c2)c1C(=O)Nc1ccccc1	u	n	n	n	n
CCCOc1ccc(-c2nc(N3CCC(C)CC3)c3ccccc3n2)cc1	x	x	n	n	n
CCCOc1ccc(-c2nc3ccccc3c(=O)o2)cc1	n	n	5µM	16µM	n
Cc1ccc(CNC(=O)C(=O)NCC(c2ccco2)S(=O)(=O)c2cccs2)cc1 (configuration not stated)	n	n	n	n	n
Cc1ccc2[nH]cc(C(c3ccccc3)c3ccc(C)s3)c2c1 (configuration not stated)	u	n	16µM	11µM	u
COc1ccc(-c2cc(C(F)(F)F)nc(SCCC(=O)Nc3ccccc3F)n2)cc1	n	n	n	n	n
CN1CCN(c2nc3c(S(=O)(=O)c4ccc(Cl)cc4)nnn3c3ccsc23)CC1	u	n	n	n	n
CC1Oc2ccccc2OC1C(=O)Nc1ccccn1 (configuration not stated)	x	x	n	n	x
CCC(C(=O)N1CCN(c2ccccc2)CC1)n1nc(C)n2c(cc3sccc32)c1=O (configuration not stated)	n	n	n	n	u
Cc1cccc(C)c1NC(=O)c1c(C)oc2c1C1=NCCN1C=N2	n	u	n	n	n
CCOc1ccc(NC(=O)c2ncn(-c3ccccc3)n2)cc1	n	n	n	n	n
O=C(Nc1cc(Cl)cc(Cl)c1)c1ccc(F)c(S(=O)(=O)NC2CCCCC2)c1	u	n	20µM	u	u
COc1ccc(-c2nnc(SC(C)C(=O)O)o2)cc1 (configuration not stated)	n	n	15.8µM	u	n
CCOc1ccc(NC(=O)Cn2c(=O)n(CCCCCC(=O)NCc3ccccc3)c(=O)c3sccc32)cc1	u	20µM	n	n	u
CCc1ccc(S(=O)(=O)Nc2cc(-c3cn4ccccc4n3)ccc2C)cc1	n	n	n	n	n
Cc1ccc(CNC(=O)c2cccc(Nc3nc4ccccc4n4nnnc34)c2)cc1	11µM	8.9µM	n	n	n
Cc1cc(-c2ccc(S(=O)(=O)Nc3cccc(C)c3C)s2)on1	10µM	u	u	n	u
COc1ccc(CCNC(=O)c2ccc3c(c2)nc2n3CCCCC2)cc1OC	n	u	n	n	n
c1ccc2cc(OCc3nc4ccccc4[nH]3)ccc2c1	x	x	11.2µM	11.2µM	x
O=C(CSc1nc2c(c(=O)[nH]1)CN(Cc1ccc(F)cc1)CC2)Nc1cccc(C(F)(F)F)c1	u	14µM	n	n	n
Cc1c(C(Nc2ccccn2)c2ccccc2)c(=O)n(-c2ccccc2)n1C (configuration not stated)	x	x	n	n	x
CC(C)(C)OC(=O)N1CCC(c2c(C(=O)NCc3ccccc3)cnn2-c2cccc(F)c2)CC1	n	n	n	n	n
CCN(CC)CCNC(=O)c1ccc(Cn2c(=O)c3cccn3c3cccnc32)cc1	n	n	n	n	3.3µM
O=C(Nc1ccccc1F)c1ccc2c(Cl)c3c(nc2c1)CCC3	u	n	1.58µM	1.26µM	n
SMILES	PMP22 txn prim	S16 F2sN tox	p53null 39C kill	p53null 32C tox	mTORC1 inh
COc1ccccc1-c1cc(C(F)(F)F)nc(S(=O)(=O)CCCC(=O)Nc2ccc(F)c(Cl)c2)n1	n	n	n	n	n
COc1cccc(C(=O)c2cn(CC(=O)Nc3cc(Cl)c(OC)cc3OC)c3nc(C)ccc3c2=O)c1	u	n	n	n	n
O=C1CC(c2nc3ccccc3n2CCC2CCCCC2)CN1c1ccccc1Cl (configuration not stated)	n	n	15.8µM	u	n
Cc1ccccc1-c1nsc(SCC(=O)NCc2ccc3c(c2)OCO3)n1	x	x	n	n	x
CCn1c(C)c(C)c2cc(C(=O)NCCc3ccc(C)cc3)ccc21	n	n	n	n	n
CC(C)c1nnc(NC(=O)c2nc(SCc3ccc(F)cc3)ncc2Cl)s1	n	n	n	n	n
CCN(c1ccccc1)S(=O)(=O)c1cc(Br)cc2c1N(C(=O)C1CC1)CC2	u	n	n	n	n
COc1ccc(/C=C/C(=O)Nc2sc(C)c(C)c2C(=O)O)cc1	n	n	0.794µM	3.16µM	n
O=C(COc1ccc(F)cc1)NCCc1nc2ccccc2[nH]1	n	n	n	n	n
COc1ccc(-c2cc(C(F)(F)F)nc(S(=O)(=O)CCCC(=O)Nc3cccc(O)c3)n2)cc1OC	6µM	8.9µM	u	n	u
Cc1ccc2scc(N3CCC(C)CC3)c(=O)c2c1	u	n	20µM	u	n
CN(CC(=O)NCc1ccc(Cl)cc1)S(=O)(=O)c1ccc2[nH]c3c(c2c1)CCCC3	u	n	n	n	n
CCCN(CCC)c1ccc(C2N=C(N)Nc3nc4ccccc4n32)cc1 (configuration not stated)	u	u	3.2µM	u	n
COc1cccc(CNc2cc(C)nc3nc(-c4ccc(C)cc4)nn23)c1	n	n	u	u	n
CCOCCCNC(=O)c1ccc(Cn2c(=O)c3cccn3c3cccnc32)cc1	11µM	n	n	n	n
CCc1ccc(N2C(=O)CS(=O)(=O)C23C(=O)N(Cc2ccccc2F)c2ccccc23)cc1 (configuration not stated)	n	n	n	n	n
CCc1ccc(NC(=O)CSc2nnc3[nH]c(=O)cc(-c4ccccc4)n23)cc1	n	n	u	2.5µM	n
CCOc1ccccc1NS(=O)(=O)c1cc(-c2cnc(C3CC3)o2)ccc1C	u	n	n	n	n
Cc1cccc(NC(=O)CSc2nc(-c3cccs3)cc(C(F)(F)F)c2C#N)c1	15µM	u	u	n	n
CCCCN(CCCNC(=O)c1cc(Nc2ccc(OC)cc2OC)nc2ccccc12)Cc1ccccc1	u	n	u	n	n
CCC1CCCCN1CCCNC(=O)c1ccc2c(c1)N(Cc1ccccc1)C(=O)c1ccccc1S2(=O)=O (configuration not stated)	u	n	n	n	n
Cc1ccc(NC(=O)C2CCN(c3nc(-c4ccc(C(C)C)cc4)no3)CC2)c(Cl)c1	n	n	n	n	n
CC1CCCCN1c1nc(-c2ccc(C(C)(C)C)cc2)nc2ccccc12 (configuration not stated)	n	n	16µM	13µM	n
O=C(CC(Nc1ccc(Cl)cc1)C(=O)O)c1ccccc1 (configuration not stated)	x	x	14.1µM	u	x
Cc1ccnc(NC(c2ccccc2F)c2ccc3cccnc3c2O)c1 (configuration not stated)	u	u	u	n	u
Cc1cc(C)c(S(=O)(=O)NCC(c2ccco2)S(=O)(=O)c2cccs2)c(C)c1 (configuration not stated)	u	18µM	n	n	n
COc1cccc(C(=O)NC(c2ccc(Cl)cc2)c2cc(Cl)c3cccnc3c2O)c1 (configuration not stated)	4.6µM	5µM	n	u	n

Compound activity: PubChem, National Center for Advancing Translational Sciences (NCATS)
